Experimental findings from PubChem BioAssay (EPA / NIEHS) are described below.

“And” between values parts separate entries of the source, which are not always exact repeats. Identical values can stand only once. Inconclusive results are not listed. More than one record can exist for a structure, and the calls need not agree. The source made the active and inactive calls. Rule for the calls, unless noted: active = hit-call score of the fitted dose curve at least 0.9, where 1 is the maximum; inactive = score below 0.9.

A short description of experiment [1]: CCTE_Mundy_HCI_Cortical_Synap_Neur_Matur_NeuriteSpotCountPerNeuron: CCTE's Synaptogenesis and Neurite Maturation Assay in rat cortical cells for Neurite Spot Count per Neuron Count, Mundy Lab (AID 2284215). The essentials:
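Read-out: neurite-associated synaptophysin puncta per neuron, imaged by high-content analysis after MAP2, synaptophysin and Hoechst staining. Rat primary cortical cultures, dosed DIV 7 through DIV 12; DMSO served as baseline.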

A short description of experiment [2]: TAMU_PeakParms_SingleDonor1434_Chronotropy: Texas A&M University (TAMU) 1.5-hr Human Induced Pluripotent Stem Cell (iPSC)-derived Cardiomyocytes Calcium (Ca+2) Flux Assay for Cardiotoxicity: Chronotropy (changes in peak frequency) (AID 2284217). As to conditions: actives raise or lower the signal. The essentials: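 iPSC-derived cardiomyocytes (single donor 1434) dosed at 0.2, 1, 10 and 100 uM in 0.5% DMSO for 1.5 h at 37C; Ca2+ dye fluorescence gave average beat frequency. Zero-beat points removed; bidirectional fit versus DMSO, POD as EC05.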

Experiment [3] can be described thus: CCTE_Mundy_HCI_Cortical_Synap_Neur_Matur_SynapseCount: CCTE's Synaptogenesis and Neurite Maturation Assay in rat cortical cells for Synapse Count, Mundy Lab (AID 2284218). The essentials:
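Primary rat cortical culture; AraC DIV 5 to arrest glia; compound + media change DIV 7; terminated DIV 12. PFA/Hoechst fix, anti-MAP2 + anti-synaptophysin immunostain; HCI synapse count/neuron; DMSO = baseline.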

Experiment [4] can be described thus: CCTE_Mundy_HCI_Cortical_Synap_Neur_Matur_NeuriteCount: CCTE's Synaptogenesis and Neurite Maturation Assay in rat cortical cells for Neurite Count, Mundy Lab (AID 2284222).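 For outcome: exposure from day 7 to day 12 in vitro with readout at day 12.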 The essentials: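 Rat primary cortical cells; AraC added at DIV 5, chemicals dosed with media change at DIV 7 through DIV 12. MAP2/synaptophysin/Hoechst immunostaining, high-content imaging of neurite number; fitted relative to DMSO.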

A short description of experiment [5]: CCTE_Mundy_HCI_Cortical_Synap_Neur_Matur_CellBodySpotCount: CCTE's Synaptogenesis and Neurite Maturation Assay in rat cortical cells for Cell Body Spot Count, Mundy Lab (AID 2284223). The essentials:
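Read-out: cell body-associated synaptophysin puncta per neuron, imaged after MAP2, synaptophysin and Hoechst staining. Rat cortical cells, AraC DIV 5, chemical dosing DIV 7, fixation DIV 12. Activity fitted in positive direction relative to DMSO baseline.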

The nature of experiment [6]: BSK_BT_PBMCCytotoxicity: PBMC Cytotoxicity Assessment in the BioMAP Diversity Plus: BT Assay (AID 2284225).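 Note: PBMC viability measured by Alamar Blue dye reduction fluorescence.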 As to conditions: primary human B cells with PBMC. In short, it runs like this:
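PBMC (75,000/well) pretreated with compound 1 h, then activated with SEB and TSST-1 (20 ng/mL each final), incubated 90 h; Alamar Blue added 6 h, fluorescence read at 546/580 nm. Fitted relative to DMSO.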

Read-out in experiment [7]: Secreted IgG (sIgG), gene 3500
In words: BSK_BT_sIgG: BioMAP Diversity Plus: BT Assay for Secreted IgG (sIgG) Biomarker Activity (AID 2284226). As to conditions: primary human B cells with PBMC. The essentials:
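Read-out: ELISA for secreted IgG after 24 h of chemical exposure in a B cell plus PBMC co-culture. Values reflect upward-direction fitting against DMSO negative controls.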

A short description of experiment [8]: BSK_BT_Bcell_Proliferation: Viability Assessment in the BioMAP Diversity Plus: BT Assay for B cell Proliferation (AID 2284227). As to conditions: primary human B cells with PBMC. The essentials: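 Human B cells co-cultured with PBMC were dosed with test chemicals and relative cell number was quantified by SRB staining at 72 h. Cells were fixed in 10% TCA, stained with 0.1% SRB and read at 560 nm. Activity was fitted in the positive direction against DMSO.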

Read-out in experiment [9]: Interleukin 6 (IL6), IL6 (gene 3569)
In words: BSK_BT_xIL6: BioMAP Diversity Plus: BT Assay for Interleukin 6 (IL6) Biomarker Activity (AID 2284228). The note with it: primary human B cells with PBMC. The essentials: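 Readout: secreted IL-6 via Luminex xMAP multiplex, 24 h post-dosing. System: primary human B cells co-cultured with PBMC. Signal change scored relative to DMSO vehicle, positive fitting direction.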

Read-out in experiment [10]: Interleukin 17A (IL17A), IL17A (gene 3605)
In words: BSK_BT_xIL17A: BioMAP Diversity Plus: BT Assay for Interleukin 17A (IL17A) Biomarker Activity (AID 2284229). As to conditions: primary human B cells with PBMC. The essentials:
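Luminex xMAP readout of secreted IL-17A; human B cell + PBMC co-culture; 24 h post-dose; positive-direction fit vs DMSO negative control.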

Read-out in experiment [11]: Tumor necrosis factor (Homo sapiens) (UniProt P01375)
The experiment is described as follows: BSK_BT_xTNFa: BioMAP Diversity Plus: BT Assay for Tumor necrosis factor alpha (TNF-alpha) Biomarker Activity (AID 2284230). As to conditions: primary human B cells with PBMC. The essentials:
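B cells with PBMC in co-culture, dosed and sampled at 24 h; secreted TNF-alpha measured by Luminex xMAP bead assay. Activity fitted in the gain direction against DMSO as negative control and baseline.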

Read-out in experiment [12]: Vascular cell adhesion molecule 1 (VCAM1), VCAM1 (gene 7412)
In words: BSK_MyoF_VCAM1: BioMAP Diversity Plus: MyoF Assay for Vascular cell adhesion molecule 1 (VCAM1) Biomarker Activity (AID 2284231). The note with it: primary human lung fibroblasts. In short, it runs like this:
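MyoF system, lung fibroblasts; 24 h post-dose; VCAM-1 by ELISA; gain-of-signal fit vs DMSO baseline.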

Experiment [13] in a line: CCTE_Mundy_HCI_Cortical_NOG_NeuronCount: CCTE's Neurite Outgrowth Assay in rat cortical cells for Neuron Count, Mundy Lab (AID 2284236; active = hit-call score of the fitted dose curve at least 0.9, where 1 is the maximum;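 note: neurons counted by imaging betaIII-tubulin and Hoechst stained cortical cells; cells exposed to compound for about 48 hours before fixation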). In short, it runs like this: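 Read-out: neuron number by high-content imaging of betaIII-tubulin (Alexa Fluor-488) and Hoechst-labelled rat primary cortical cells.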
Experiment [14] in a line: TAMU_HCS_1.5hr_SingleDonor1434_Cytotoxicity: Cytotoxicity Assessment using High-content Screening (HCS) Fluorescent Imaging for the Texas A&M University (TAMU) 1.5-hr Human Induced Pluripotent Stem Cell (iPSC)-derived Cardiotoxicity Assay (AID 2284234; active = hit-call score of the fitted dose curve at least 0.9, where 1 is the maximum). In short, it runs like this: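 Human iPSC-derived cardiomyocytes dosed at 0.2, 1, 10, 100 uM final (0.5% DMSO) for 90 min at 37 C. Hoechst 33342-stained nuclei counted by 10x high-content imaging; POD is EC10, a 10% drop in total cell count versus DMSO.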

Experiment [15] is described as follows: TAMU_PeakParms_SingleDonor1434_QT: Texas A&M University (TAMU) 1.5-hr Human Induced Pluripotent Stem Cell (iPSC)-derived Cardiomyocytes Calcium (Ca+2) Flux Assay for Cardiotoxicity: QT (decay-rise ratio) (AID 2284235; active = hit-call score of the fitted dose curve at least 0.9, where 1 is the maximum). In short, it runs like this:
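iPSC-derived cardiomyocytes (single donor 1434) dosed at 0.2, 1, 10, 100 uM final in 0.5% DMSO, 90 min at 37C. Ca2+ flux fluorescence decay/rise ratio; EC05 (5% increase versus DMSO) as POD, excluding beat-arrest and severe-notch data.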

Experiment [16] can be described thus: CCTE_Mundy_HCI_hNP1_Pro_ResponderAvgInten: CCTE's Proliferation Assay in human neuroprogenitor cells, Mundy Lab (AID 2284224; active = hit-call score of the fitted dose curve at least 0.9, where 1 is the maximum;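 note: human neural progenitor cells hNP1 derived from WA09 embryonic stem cells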). The essentials: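 Proliferation read as average intensity of BrdU-positive cells, imaged at 26.25 h post-dosing: chemical exposure started after 40–44 h culture, BrdU during final 4 h, paraformaldehyde fixation. Positive-direction fit relative to DMSO.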

Experiment [17] can be described thus: UKN2_HCS_IMR90_cell_viability: Viability Assessment in the University of Konstanz (UKN) Leist Lab Neural Crest Cell Migration Assay in human induced IMR90 Pluripotent Stem Cells (UKN2) (AID 2284233).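 Note: viability of neural crest cells differentiated from IMR90 iPSC measured by calcein-AM fluorescence imaging.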 In short, it runs like this: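 Neural crest cells derived from IMR90 iPSC migrate into a stopper-free zone for 24 h in EGF/FGF medium, then are exposed to compound for 24 h. Viability assessed by calcein-AM and Hoechst staining with high-content imaging, fitted bidirectionally versus DMSO.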

Experiment [18] can be described thus: CCTE_Mundy_HCI_hN2_NOG_NeuriteCount: CCTE's Neurite Outgrowth Assay in human hN2 cells for Neurite Count, Mundy Lab (AID 2284219; active = hit-call score of the fitted dose curve at least 0.9, where 1 is the maximum). The essentials: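 In this morphology assay, hNP1-derived neurons received test chemical 2 h post-plating and were fixed two days later in warm paraformaldehyde/sucrose containing Hoechst 33342. Neurites, labelled by rabbit anti-βIII-tubulin (1:800) and Alexa Fluor-488 (1:500), were counted automatically.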

Experiment [19] can be described thus: CCTE_Mundy_HCI_hN2_NOG_NeuriteLength: CCTE's Neurite Outgrowth Assay in human hN2 cells for Neurite Length, Mundy Lab (AID 2284220; active = hit-call score of the fitted dose curve at least 0.9, where 1 is the maximum). In short, it runs like this: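 Read-out is neurite length from high-content imaging of βIII-tubulin/Alexa Fluor-488-labelled neurons, referenced to DMSO controls.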

Chain of Tumor necrosis factor (Homo sapiens) (P01375 whole entry, looked up): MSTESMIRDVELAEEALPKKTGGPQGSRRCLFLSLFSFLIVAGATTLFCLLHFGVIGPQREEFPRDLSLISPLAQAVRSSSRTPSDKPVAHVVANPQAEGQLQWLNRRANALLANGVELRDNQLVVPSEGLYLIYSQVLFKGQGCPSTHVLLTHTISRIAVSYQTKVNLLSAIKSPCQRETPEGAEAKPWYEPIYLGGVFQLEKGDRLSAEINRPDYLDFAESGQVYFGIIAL

With `CC(C)(C)c1ccccc1OP(=O)(Oc1ccccc1)Oc1ccccc1`, the AC50 in experiment [1] is 2.07 µM (active); in experiment [2], 32 µM (active); in experiment [3], 2.69 µM (active); in experiment [7] it was 13.5 µM (active); in experiment [8], 28.6 µM (active); in experiment [9] it was 29.2 µM (active). The AC50 was 24 µM (active) in experiment [10], 36.7 µM (active) in [11], 33.7 µM (active) in [12] and 26.2 µM (active) in [13]. Also, the compound was called inactive in experiment [4], in [5] and in experiment [6].
In the case of `c1cc2c3c(cccc3c1)CC2`, the half-maximal activity concentration (AC50) in experiment [2] was 32.2 µM (active). The outcome in experiment [14] and in experiment [15] was inactive.
On to `CO/N=C(/C(=O)OC)c1ccccc1COc1ccccc1C`, for which the concentration at half-maximal activity (AC50) in [1] is 3.31 µM (active); in experiment [3], 3.28 µM (active); in experiment [4], 5.23 µM (active); in experiment [5], 3.33 µM (active); in [17], 9.92 µM (active); in experiment [13] it was 13.4 µM (active). For the same compound, the result in experiment [16] was inactive.
Turning to `C=CC(=O)OCC(F)(F)C(F)F`, in experiment [16], the outcome was inactive. Also, the AC50 is 30 µM (active) and 23.6 µM (active) in experiment [6]; 43 µM (active) and 48.8 µM (active) in experiment [7]; 22.3 µM (active) and 36.2 µM (active) in experiment [8]; 34.1 µM (active) and 31.7 µM (active) in [9]; 30 µM (active) and 31.8 µM (active) in experiment [10]; 30 µM (active) and 29.8 µM (active) in [11]. For the same compound, the AC50 in [12] is 44.1 µM (active) and 32.7 µM (active).
Take `CCOc1ccc(C(C)(C)COCc2cccc(Oc3ccccc3)c2)cc1`: the results for the half-maximal activity concentration (AC50) in [1] and in [3] were 11.9 µM (active) and 15 µM (active), respectively. In addition, the result in experiment [4], in experiment [5] and in [16] was inactive.
With `O=P1(N(CCCl)CCCl)NCCCO1` (stereo not given), the call in experiment [1], in experiment [3], in experiment [18], in experiment [19], in [4] and in [5] was inactive. Also, the outcome in experiment [13] was inactive.
As for `OCC(F)(F)OC(F)(F)C(F)(F)OC(F)(F)C(F)(F)OC(F)(F)CO`, the result in experiment [6], in [8], in [9], in experiment [10], in [11] and in experiment [12] was inactive. Moreover, the AC50 in [7] was 30 µM (active); in experiment [9] it was 38.4 µM (active); in experiment [12], 41.2 µM (active).
On to `FC(F)(F)C(F)(C(F)(F)F)C(F)(F)C(F)(F)CC1CO1` (stereo not given), for which the result in [16], in experiment [6], in experiment [7], in [8], in experiment [9] and in experiment [10] was inactive. Further, the result in experiment [11] and in experiment [12] was inactive.
For `Cc1ccc2c(c1N)C(=O)c1ccccc1C2=O`, the outcome in experiment [6], in experiment [7], in experiment [8], in experiment [10] and in experiment [12] was inactive. In addition, the AC50 in experiment [9] was 0.144 µM (active); in experiment [11] it was 20 µM (active).
Turning to `O=P(Oc1ccccc1)(Oc1ccccc1)Oc1ccccc1`, the result in experiment [2] and in [15] was inactive.
As to `CCOP(=S)(OCC)SCSCC`, the half-maximal activity concentration (AC50) was 50 µM (active) in experiment [1]; 50 µM (active) and 67.7 µM (active) in experiment [3]; 81.1 µM (active) in experiment [4]; 77.6 µM (active) in [5]. Further, the outcome in experiment [4], in experiment [5], in experiment [16], in experiment [17] and in [13] was inactive.
Regarding `O=C(O)C=CC(F)(C(F)(F)F)C(F)(F)F`, the outcome in experiment [6], in experiment [7], in experiment [8], in experiment [9], in experiment [10] and in [11] was inactive. Also, the outcome in experiment [12] was inactive.
